Results taken from PubChem BioAssay AID504437 (Emory University Molecular Libraries Screening Center, 2011).
Hit rate of the full screen: of about 2,100 compounds, about 940 (45%) were called active. The set was probably picked from earlier hits. These entries were drawn from the full list. Values without a mark were called inactive.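 The calls were made as follows: active = mean of three repeat readings of reporter signal inhibition above a set limit (cut at about 70% in these data); inactive = the rest.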

Experiment: CHOP promoter reporter blockers, replicate testing – cell-based, confirmation (AID 504437);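 also: 0% = tunicamycin plus vehicle and 100% = wells lacking tunicamycin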
Conditions: CHO-CHOP promoter luciferase reporter, tunicamycin-induced, luminescence; at 10 µM; hits give high values

| Compound | inhibition |
| --- | --- |
| O=C(Nc1cc(N2CCOCC2)ncn1)NC1(C(F)(F)F)Oc2ccc(Cl)cc2O1 (stereo not drawn) | 93.7% (active) |
| O=C(/C=C/c1ccc(F)cc1)Nc1cccc(S(=O)(=O)Nc2cccc(C(F)(F)F)c2)c1 | 7.6% |
| Cc1nnc(SCC(=O)N/N=C/c2cn(-c3ccccc3)nc2-c2ccc(F)cc2)n1-c1ccccc1 | -50.1% |
| CC(C)(C)C1C/C(=C/c2ccco2)C(=O)/C(=C/c2ccco2)C1 (stereo not drawn) | 85.1% (active) |
| OCCCNc1nccc(-c2cc(Nc3cccc(Cl)c3)ncn2)n1 | 121% (active) |
| O=C(CC(NC(=O)c1ccccc1)c1ccccc1)Nc1ccc(F)c(F)c1 (stereo not drawn) | 67.4% |
| C=C(C)C(=O)O[C@H]1C/C(C)=C\C(=O)/C=C(\C)[C@H](O)[C@@H]2OC(=O)C(=C)[C@@H]21 | 43.7% |
| NC(=O)COc1ccc(C23CC4CC(CC(C4)C2)C3)cc1 | 7.3% |
| COc1cc(SC#N)ccc1N=Cc1c(C)[nH]n(-c2ccc(C)cc2)c1=O | 34% |
| CCCCCCC(=O)N(O)C1CC(=O)N(c2ccccc2)C1=O (stereo not drawn) | 16.2% |
| CC1=C/C(=N\OS(=O)(=O)c2ccccc2)C=CC1=O | 141% (active) |
| CN1C(=O)/C(=C/c2ccc(C(=O)NC3CCCC3)cc2)Oc2ccccc21 | -73.2% |
| Fc1ccccc1/C=C1\CCCC2=C1Nc1ncnn1C2c1ccccc1F (stereo not drawn) | 6.7% |
| C=C(C)COc1ccc(-c2n[nH]c(C)c2-c2ccccc2OC)c(O)c1 | 112% (active) |
| CCOC(=O)c1c(C)[nH]c2c1-c1ccccc1C(=O)C2=O | 122% (active) |
| FC(F)(F)c1cc(C(F)(F)F)c2ccc(N3CCN(c4ccccc4)CC3)nc2n1 | 61.6% |
| CCOC(=O)c1cc2cc(-c3c(C(=O)OCC)oc4cc(O)cc(O)c4c3=O)ccc2o1 | 46.1% |
| Cc1cccc(OCc2nnc(SCc3nc4cc(C(F)(F)F)ccc4c(=O)[nH]3)o2)c1 | 114% (active) |
| COc1ccc(/C=C/C(=O)Nc2c(C)nn(C)c2C)cc1COc1ccc(Br)cc1 | 20.4% |
| COc1ccc(NC(=O)/C(C#N)=C\c2cc(OC)c(OCc3ccc(C(=O)O)cc3)cc2Br)cc1 | 17.8% |
| CCCOc1ccc(Cc2c(Cl)nc(SC)nc2NC)cc1 | 104% (active) |
| CSc1nc(-c2ccccc2)nc(C(Cl)Cl)n1 | 96.2% (active) |
| COc1ccc(-n2c(SCC(=O)Nc3sc4c(c3C#N)CCCC4)nnc2-c2ccc(O)cc2)cc1 | 37.1% |
| FC(F)(F)c1cc(-c2ccco2)nc(N2CCOCC2)n1 | 49.6% |
| CS(=O)(=O)N(CC(=O)Nc1ccc(Cl)c(Cl)c1)C1CCCCC1 | 33.2% |
| O=C(CCl)N(Cc1cccc([N+](=O)[O-])c1)c1cccc(Cl)c1 | 118% (active) |

| Compound | inhibition |
| --- | --- |
| O=C(Nc1ccccc1C(F)(F)F)c1cc(-c2ccc(O)cc2)on1 | 77.8% (active) |
| Clc1ccc(Nc2nc(-c3cccs3)cs2)nc1 | 124% (active) |
| CCOC(=O)C(C)Sc1nc2ccccc2c(=O)n1CC1CCCCC1 (stereo not drawn) | 61.7% |
| Cc1c(C(=O)Nc2cccc(Cl)c2)cn2c(nc3ccccc32)c1C#N | 33.5% |
| COc1cccc(-c2nnc(NC(=O)c3ccc(S(=O)(=O)N(CC(C)C)CC(C)C)cc3)o2)c1 | 110% (active) |
| Cc1c(-c2ccccc2)n[nH]c1C(=O)N=Nc1c(O)[nH]c2ccccc12 | -12.3% |
| O=C(Nc1ccccc1Cl)/C(Cl)=C(\Cl)S(=O)c1ccccc1 (stereo not drawn) | 122% (active) |
| COC(=O)/C=C\C(=O)Nc1cccc([N+](=O)[O-])c1 | 101% (active) |
| CCCc1nc2ccccc2c(C(=O)OCC(=O)c2ccc3c(c2)NC(=O)CO3)c1CC | -11.4% |
| O=[N+]([O-])c1c(NCCO)cc(Sc2nc3ccccc3s2)c2nonc12 | -6.6% |
| Cc1ccc(-n2nc(C)c(/C=N/NC(=O)c3cccs3)c2Cl)cc1 | -50.9% |
| C=CCn1c(C)cc(C2=NNC(=NCC)SC2)c1C | 136% (active) |
| Cc1ccc(NC(=S)NC(NC(=O)Cc2cccc3ccccc23)C(Cl)(Cl)Cl)cc1 (stereo not drawn) | 72.1% (active) |
| O=[N+]([O-])c1cc(S(=O)(=O)CCCN2CCOCC2)ccc1F | -45.2% |
| O=C(CCl)Nc1ccc(Sc2ccc(NC(=O)CCl)cc2)cc1 | 113% (active) |
| O=C(Cn1cc(C(F)(F)F)ccc1=O)N/N=C/c1ccc(Cl)cc1Cl | 27.2% |
| Cc1cc(-c2n[nH]c(=S)n2/N=C/C(Br)=C/c2ccccc2)n[nH]1 | 106% (active) |
| CSc1nc2sc3c(c2c(=O)[nH]1)CCc1ccccc1-3 | 12.2% |
| CC(C)=CCc1c(O)c(CC=C(C)C)c2occ(-c3ccc(O)cc3)c(=O)c2c1O | 15.8% |
| NC(=O)CC(NC(=O)Cc1cccc2ccccc12)c1ccc(NCc2cc(F)ccc2F)c([N+](=O)[O-])c1 (stereo not drawn) | 87.6% (active) |
| CCN(CC)S(=O)(=O)c1ccc2nc(COC(=O)c3n[nH]c4ccccc34)[nH]c2c1 | 66% |
| Cc1ccc(NC(=O)/C(=C/c2ccc([N+](=O)[O-])cc2)NC(=O)c2ccccc2)cc1 | -5.3% |
| COc1cc(C(=O)OC(C)C(=O)NCC2CCCCC2)cc(NC(=O)c2ccco2)c1OC (stereo not drawn) | 93% (active) |
| Fc1ccccc1C(c1nnnn1Cc1ccc2c(c1)OCO2)N1CCN(Cc2ccccc2)CC1 (stereo not drawn) | 22.4% |
| CCCCSc1nc2c(c(=O)n1CC)SC(C)C2 (stereo not drawn) | 58.6% |
| Oc1cccc(C2c3[nH]c4ccccc4c3CCN2Cc2cnn(-c3ccccc3)c2)c1 (stereo not drawn) | -4.4% |

| Compound | inhibition |
| --- | --- |
| CCOc1ccc2nc(Nc3nc4ccc(NC(C)=O)cc4s3)sc2c1 | 56.5% |
| CCOC(=O)C1=C(c2ccc(OC)cc2)C(=O)c2ccccc2C1=O | 110% (active) |
| Cc1ccc(-c2csc(-c3c[nH]c4ccccc34)n2)cc1 | 53.5% |
| CCSc1nc(C)nc2c1oc1ccccc12 | 19.6% |
| O=C(Nc1nnc(COc2ccccc2)s1)Nc1ccccc1F | 1% |
| Cc1cc(C(=O)CCl)c(C)n1CC1COc2ccccc2O1 (stereo not drawn) | -124% |
| COc1cc(/C=N/NC(=O)Nc2ccccc2)ccc1OCCOc1ccccc1C | 86.2% (active) |
| COc1ccc(COC(=O)c2n[nH]c3ccccc23)cc1F | 15.5% |
| CC(C)Cc1cc(C(=O)Nc2cc(Br)ccc2O)no1 | 22.3% |
| Cc1nc(SCC(=O)Nc2cc(C)on2)c2c3c(sc2n1)CCCC3 | 80.7% (active) |
| OC(CNCC1CCCO1)Cn1c2ccc(Br)cc2c2cc(Br)ccc21 (stereo not drawn) | 81.5% (active) |
| Oc1ccc(/C=N/N(Cc2ccccc2)c2ccccc2)cc1 | 30.1% |
| NC(N)=N/N=C/c1ccc(OCc2ccc(Cl)cc2Cl)cc1 | -25.2% |
| O=C(NNc1ccccc1Cl)C(O)(c1cccc(C(F)(F)F)c1)c1cccc(C(F)(F)F)c1 | 54.8% |
| CCCCCn1c(SCCC(C)C)nc2c1c(=O)[nH]c(=O)n2C | 97.6% (active) |
| CCCCCCn1c(CN2CCCC(C)C2)nc2c1c(=O)n(C)c(=O)n2C (stereo not drawn) | 97.6% (active) |
| CCCCc1nc(NCCN)c(C#N)c2c1CSC(C)(C)C2 | 82.5% (active) |
| Cc1cccc(NC(=O)Nc2cccc(Oc3c(F)c(F)c(F)c(F)c3F)c2)c1 | 69.3% |
| O=C(/C=C/Sc1ncn[nH]1)c1ccc(Cl)cc1 | 98% (active) |
| Clc1cccc(CN2COc3c(cc(Cl)c4cccnc34)C2)c1 | -62% |
| N#CC(C(=O)c1ccc(S(=O)(=O)N2CCCCCC2)cc1)c1nc2ccccc2[nH]1 (stereo not drawn) | -6.4% |
| Cc1ccc(-n2ncc3c2ncn2nc(-c4ccco4)nc32)c(C)c1 | -1.3% |
| O=[N+]([O-])c1cccc(-c2nnc3c4ccccc4c4ccccc4n23)c1 | 23.3% |
| CC(C)(C)c1ccc(Oc2ccc(N)cc2)cc1 | 117% (active) |
| COc1cc(/C=N/O)cc(Br)c1OCc1cccc(Cl)c1 | 138% (active) |
| O=C1C=C(c2ccc(Cl)cc2)C(=O)N1Nc1ccccc1 | -116% |
